In PubChem BioAssay (EPA / NIEHS):
Some structures have more than one record in an assay (separate samples or runs), and their calls can disagree. Active and inactive are the calls of the source. Rule for the calls: active = hit-call score of the fitted dose curve at least 0.9, where 1 is the maximum; inactive = score below 0.9.

The compounds below were run on Transforming Growth Factor (TGFB1), TGFB1 (gene 7040) (assay: LTEA_HepaRG_TGFB1: Life Technologies and Expression Analysis (LTEA) Assay for Transforming Growth Factor (TGFB1) Transporter using HepaRG (AID 2283533)). Details: mRNA level, 48 h; actives raise or lower the signal.
Procedure, shortened: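 Eight-point concentration-response (max 100 uM, half-log) in HepaRG under serum-free induction conditions, 48 h. TGFB1 mRNA by qRT-PCR, housekeeping-normalized.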
With CCN(CC)C(=O)SCc1ccc(Cl)cc1 the outcome was “inactive”. In the case of O=[N+]([O-])/N=C1\NCCN1Cc1ccc(Cl)nc1, the outcome is reported as “inactive”. COP(=S)(OC)Oc1ccc(SC)c(C)c1 was tested, and the outcome was “inactive”. In the case of CCC(C)(C)C(=O)OC1=C(c2ccc(Cl)cc2Cl)C(=O)OC12CCCCC2, the outcome is reported as “inactive”. For CC(C)OC(=O)Nc1cccc(Cl)c1, the outcome was “inactive”. In the case of CCC(C)Nc1c([N+](=O)[O-])cc(C(C)(C)C)cc1[N+](=O)[O-] (stereo not drawn), the outcome is reported as “inactive”. For Oc1cc(Cl)ccc1Oc1ccc(Cl)cc1Cl, the outcome was “inactive”. In the case of CNC(=O)Oc1cccc(N=CN(C)C)c1, the outcome is reported as “inactive”. With O=S(=O)(O)C(F)(F)C(F)(F)C(F)(F)C(F)(F)C(F)(F)C(F)(F)C(F)(F)C(F)(F)F the AC50 was 48 µM (active) and the outcome was “inactive”. In the case of CCc1ccc(C(=O)NN(C(=O)c2cc(C)cc(C)c2)C(C)(C)C)cc1, the outcome is reported as “inactive”. For O=C(O)C(F)(F)C(F)(F)C(F)(F)C(F)(F)C(F)(F)C(F)(F)C(F)(F)F, the outcome was “inactive”. In the case of O=C1c2ccccc2C(=O)N1SC(Cl)(Cl)Cl, the outcome is reported as “inactive”. In the case of Oc1ccc(Cl)cc1Cc1ccccc1, the outcome is reported as “inactive”. With COP(=O)(OC)OC=C(Cl)Cl the outcome was “inactive”. With O=[N+]([O-])c1c(Cl)c(Cl)c(Cl)c(Cl)c1Cl the outcome was “inactive”. With CNC(=O)Oc1ccccc1OC(C)C the outcome was “inactive”. For CC(C)(C)C(O)C(Oc1ccc(Cl)cc1)n1cncn1 (stereo not drawn), the outcome was “inactive”. CN1CSC(=S)N(C)C1 was tested, and the outcome was “inactive”. For OCCOc1ccccc1, the outcome was “inactive”. In the case of CC1(c2ccc(Oc3ccccc3)cc2)OC(=O)N(Nc2ccccc2)C1=O (stereo not drawn), the outcome is reported as “inactive”. ClC1C(Cl)C(Cl)C(Cl)C(Cl)C1Cl (stereo not drawn) was tested, and the outcome was “inactive”. In the case of N#Cc1c(Cl)c(Cl)c(Cl)c(C#N)c1Cl, the outcome is reported as “inactive”. COc1nn(CSP(=S)(OC)OC)c(=O)s1 was tested, and the outcome was “inactive”.

These compounds were tested on TIMP1, TIMP1 (gene 7076) (assay: LTEA_HepaRG_TIMP1: Life Technologies and Expression Analysis (LTEA) Assay for TIMP1 using HepaRG (AID 2283534;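 for outcome: TaqMan qRT-PCR signal normalized to ACTB GAPDH and POLR2A housekeeping genes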)). Details: mRNA level, 48 h; actives raise or lower the signal.
Procedure, shortened: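 TIMP1 induction or repression in HepaRG cells after 48 h chemical exposure (eight concentrations, highest 100 uM), assessed by normalized qRT-PCR with bidirectional fitting to DMSO controls.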
In the case of CCN(CC)C(=O)SCc1ccc(Cl)cc1, the outcome is reported as “inactive”. O=[N+]([O-])/N=C1\NCCN1Cc1ccc(Cl)nc1 was tested, and the outcome was “inactive”. For COP(=S)(OC)Oc1ccc(SC)c(C)c1, the outcome was “inactive”. CCC(C)(C)C(=O)OC1=C(c2ccc(Cl)cc2Cl)C(=O)OC12CCCCC2 was tested, and the outcome was “inactive”. In the case of CC(C)OC(=O)Nc1cccc(Cl)c1, the outcome is reported as “inactive”. With CCC(C)Nc1c([N+](=O)[O-])cc(C(C)(C)C)cc1[N+](=O)[O-] (stereo not drawn) the outcome was “inactive”. In the case of Oc1cc(Cl)ccc1Oc1ccc(Cl)cc1Cl, the AC50 is reported as 10.1 µM (active) and the outcome is reported as “inactive”. In the case of CNC(=O)Oc1cccc(N=CN(C)C)c1, the outcome is reported as “inactive”. O=S(=O)(O)C(F)(F)C(F)(F)C(F)(F)C(F)(F)C(F)(F)C(F)(F)C(F)(F)C(F)(F)F was tested, and the outcome was “inactive”. In the case of CCc1ccc(C(=O)NN(C(=O)c2cc(C)cc(C)c2)C(C)(C)C)cc1, the outcome is reported as “inactive”. For O=C(O)C(F)(F)C(F)(F)C(F)(F)C(F)(F)C(F)(F)C(F)(F)C(F)(F)F, the outcome was “inactive”. In the case of O=C1c2ccccc2C(=O)N1SC(Cl)(Cl)Cl, the outcome is reported as “inactive”. For Oc1ccc(Cl)cc1Cc1ccccc1, the outcome was “inactive”. COP(=O)(OC)OC=C(Cl)Cl was tested, and the outcome was “inactive”. With O=[N+]([O-])c1c(Cl)c(Cl)c(Cl)c(Cl)c1Cl the outcome was “inactive”. For CNC(=O)Oc1ccccc1OC(C)C, the outcome was “inactive”. With CC(C)(C)C(O)C(Oc1ccc(Cl)cc1)n1cncn1 (stereo not drawn) the outcome was “inactive”. CN1CSC(=S)N(C)C1 was tested, and the outcome was “inactive”. In the case of OCCOc1ccccc1, the outcome is reported as “inactive”. For CC1(c2ccc(Oc3ccccc3)cc2)OC(=O)N(Nc2ccccc2)C1=O (stereo not drawn), the outcome was “inactive”. With ClC1C(Cl)C(Cl)C(Cl)C(Cl)C1Cl (stereo not drawn) the outcome was “inactive”. For N#Cc1c(Cl)c(Cl)c(Cl)c(C#N)c1Cl, the AC50 was 22.5 µM (active). With COc1nn(CSP(=S)(OC)OC)c(=O)s1 the outcome was “inactive”.
